Rows were chosen to be rich in hits. Some 2.5% of all compounds tested hit in one or more screens of this group.
MARV entry inh = qHTS for inhibitors of binding or entry into cells for Marburg Virus; Marburg virus pseudotyped entry inhibition, cell reporter; Potency, µM (titrated, usually from 37.8 µM), inactives show at the highest dose activity change, negative = inhibition, most hits filed as inhibitors; 1.8% of 300,000 active; AID 540276, 2011; calls by dose curve; tested in HEK293 cells
LASV entry inh = qHTS for Inhibitors of binding or entry into cells for Lassa Virus; Potency, µM (top dose mostly 37.9 µM), without a hit: at the highest dose activity change, negative = inhibition, hits mostly inhibitors; Lassa virus pseudotype entry inhibition, cell reporter; 1.2% of 300,000 active; calls by dose curve; tested in HEK293 cells; further: nearly all actives have a fitted effect of over 50% in size
VACV Venus inh = qHTS for Stage-Specific Inhibitors of Vaccinia Orthopoxvirus: Venus Reporter Primary qHTS; Vaccinia virus Venus reporter expression, fluorescence; Potency, µM (highest dose often 36.5 µM), inactives show at the highest dose activity change, negative = inhibition, usual class: inhibitors; 0.46% of 330,000 active; AID 720580, 2013; calls by dose curve; tested in A549 cells; further: nearly all actives have a fitted effect of over 30% in size
Vaccinia mCherry = qHTS for Stage-Specific Inhibitors of Vaccinia Orthopoxvirus: mCherry Reporter Primary qHTS; 0.63% of 310,000 active; Potency, µM (series often up to 36.5 µM), without a hit: at the highest dose activity change, negative = inhibition, most hits filed as inhibitors; Vaccinia virus mCherry reporter infection, fluorescence; calls by dose curve; tested in A549 cells; further: nearly all actives have a fitted effect of over 35% in size
* hit, by the source's call; [ ] = remark or other dose. On the % scale 0 is the no-effect control and ±100 the full control effect; potency means the concentration at half of the fitted maximal effect.

Results for Cc1ccc(C(=O)Nc2cccc(-c3nc(CNC(=O)c4cccc(N(C)C)c4)c(C)o3)c2)s1 ?
VACV Venus inh: -14.0%; Vaccinia mCherry: -26.3%

Results for N#Cc1ccccc1NC(=O)CSc1nnc(-c2ccccc2)n1-c1ccccc1 ?
MARV entry inh: inconclusive; LASV entry inh: inconclusive; VACV Venus inh: 3.6%; Vaccinia mCherry: -10.0%

How did CC(NC(=O)c1ccco1)c1nnc2n1CCN(Cc1ccc(N(C)C)cc1)CC2 (stereo not drawn) do in these assays?
VACV Venus inh: -6.1%; Vaccinia mCherry: -11.9%

Results for COc1ccc(/C=C(/NC(=O)c2ccco2)C(=O)N2CCc3ccccc32)cc1OC ?
MARV entry inh: -6.4%[46.1 µM]; LASV entry inh: 7.94µM*; VACV Venus inh: 0.0%; Vaccinia mCherry: inactive

Results for COc1cc2c(NC3CCN(C)CC3)nc(N3CCCN(C)CC3)nc2cc1OCCCCCC(N)=O ?
VACV Venus inh: -14.6%; Vaccinia mCherry: inactive

How did COc1ccc(NC(=O)NC23CC4CC(CC(C4)C2)C3)cc1OC do in these assays?
MARV entry inh: 13.8%; LASV entry inh: 2.8%; VACV Venus inh: -21.3%

What do the screens show for `COc1ccc(-c2c[n+]3c(n2-c2ccc(C)cc2)CCCCC3)cc1`?
MARV entry inh: 7.08µM*; LASV entry inh: 5.01µM*; VACV Venus inh: -18.1%; Vaccinia mCherry: inactive

How did Cc1ncc2c(c1CNC(=O)CN1CCCC1)CCN(C(=O)c1ccc(F)cc1F)C2 do in these assays?
VACV Venus inh: 12.7%; Vaccinia mCherry: -7.2%

How did O=C(O)c1cccc(N/N=C/c2cccs2)c1 do in these assays?
MARV entry inh: 1.46µM*; LASV entry inh: 5.8µM*; VACV Venus inh: -6.3%; Vaccinia mCherry: -5.4%

What do the screens show for `COc1ccc(-c2nn(-c3ccccc3)cc2C(=O)N2c3ccc(C)cc3C3CN(C)CCC32)cc1` (stereo not drawn)?
MARV entry inh: inconclusive; LASV entry inh: 11.2µM*; VACV Venus inh: -5.8%; Vaccinia mCherry: inactive

Results for O=C(Nc1ccc2c(c1)OCO2)c1noc2c1CCCC2 ?
MARV entry inh: 7.08µM*; LASV entry inh: inconclusive; VACV Venus inh: -13.9%; Vaccinia mCherry: -21.7%

What do the screens show for `Cc1ccc(OCCCCNC(C)(C)C)c([N+](=O)[O-])c1`?
MARV entry inh: 15.8µM*; LASV entry inh: -1.1%; VACV Venus inh: -8.6%; Vaccinia mCherry: -12.9%

How did O=c1[nH]c(SCc2ccccc2)ncc1S(=O)(=O)c1ccccc1 do in these assays?
VACV Venus inh: -10.4%; Vaccinia mCherry: -7.4%

What do the screens show for `Cc1nc(NC(=O)c2ccco2)sc1-c1csc(Nc2ccc(Cl)cc2)n1`?
VACV Venus inh: inconclusive; Vaccinia mCherry: 7.94µM*

Results for COc1cccc(-c2ccnc(-n3ncc(C(=O)NCc4cccnc4)c3C3CC3)n2)c1 ?
VACV Venus inh: -2.8%; Vaccinia mCherry: -16.9%

What do the screens show for `Nc1c2c(nc3ccccc13)N(C1CCCCC1)CC2`?
MARV entry inh: 10µM*; LASV entry inh: -23.6%; VACV Venus inh: inconclusive; Vaccinia mCherry: inconclusive

How did Cc1cc(C)c(S(=O)(=O)Nc2ccccc2C(=O)OCC(=O)NCc2ccccc2)c(C)c1 do in these assays?
MARV entry inh: inconclusive; LASV entry inh: 10µM*; VACV Venus inh: -11.9%; Vaccinia mCherry: -4.9%

Results for CCOc1cc(NC(=O)C2CC2)c(OCC)cc1NC(=O)c1ccccc1OCC ?
MARV entry inh: 10µM*; LASV entry inh: inconclusive; VACV Venus inh: -25.7%; Vaccinia mCherry: -15.4%

How did COCc1cc(N2CCOCC2)nc(-c2ccccc2)n1 do in these assays?
MARV entry inh: 10µM*; LASV entry inh: 9.2%; VACV Venus inh: -7.9%; Vaccinia mCherry: inactive

How did CCSc1nnc(C(C)NC(=O)c2ccc(OC)cc2)n1C (stereo not drawn) do in these assays?
VACV Venus inh: -5.0%; Vaccinia mCherry: -4.9%

How did CC(C)=CCN1C(=O)[C@]2(O[C@H](COc3ccccc3)CC3=CCCC32)c2c(Br)cccc21 (stereo partly drawn) do in these assays?
MARV entry inh: -17.0%[14.2 µM]

What do the screens show for `Cc1ccc(NC(=O)CCSc2nnc(C)s2)cc1`?
MARV entry inh: 1.4%; LASV entry inh: 20.4%

What do the screens show for `OC(COc1ccc(OCc2ccccc2)cc1)CN1CCCCC1` (stereo not drawn)?
MARV entry inh: inconclusive; LASV entry inh: 21.2%; VACV Venus inh: -6.3%; Vaccinia mCherry: -13.6%

Results for CC(C)Oc1ccc(Cn2c(-c3ccco3)n[nH]c2=S)cc1 ?
MARV entry inh: 11.4%[46.1 µM]; LASV entry inh: 5.8%; VACV Venus inh: inconclusive; Vaccinia mCherry: 28.2µM*

What do the screens show for `Cn1nnnc1Sc1ncnc2scc(-c3ccc(F)cc3)c12`?
MARV entry inh: 8.2µM*; LASV entry inh: 4.11µM*; VACV Venus inh: inconclusive; Vaccinia mCherry: 10µM*

Results for N#Cc1ccc(N2Cc3ccccc3C2=NC(=O)c2cccs2)cc1 ?
MARV entry inh: inconclusive; LASV entry inh: -5.6%; VACV Venus inh: 4.3%; Vaccinia mCherry: inactive

What do the screens show for `CC/C(=C/c1ccccc1OC)c1cc(-c2ccccc2)cc2oc3ccccc3c12`?
VACV Venus inh: -20.2%; Vaccinia mCherry: inactive

Results for CC(CCc1ccccc1)NC(=O)COC(=O)c1cc(NS(=O)(=O)c2ccc(Cl)c([N+](=O)[O-])c2)ccc1O (stereo not drawn) ?
MARV entry inh: 2.51µM*; LASV entry inh: -11.5%; VACV Venus inh: inconclusive; Vaccinia mCherry: -21.6%

How did O=[N+]([O-])c1cccc2[nH]cnc12 do in these assays?
VACV Venus inh: -16.9%; Vaccinia mCherry: -14.8%

What do the screens show for `C[C@H]1N[S+](=O)([O-])c2ccc(Br)cc2O[C@@H]1c1ccccc1`?
LASV entry inh: -11.6%[46.1 µM]

Results for C=CCn1c(O)c(C(C)=Nc2ccc(N(CC)CC)cc2)c(=O)[nH]c1=O ?
MARV entry inh: -18.0%; LASV entry inh: inconclusive

What do the screens show for `CCOc1ccc2c(c1)C(C)=CC(C)(C)N2S(=O)(=O)c1ccc(C)cc1`?
MARV entry inh: 2.82µM*; LASV entry inh: inconclusive; VACV Venus inh: -12.9%; Vaccinia mCherry: -16.1%

What do the screens show for `Cc1ccc2nc(NC(=O)c3ccc(-c4nc5ccccc5s4)s3)sc2c1`?
MARV entry inh: -4.6%; LASV entry inh: 23.6%; VACV Venus inh: -12.2%; Vaccinia mCherry: -10.9%

What do the screens show for `CN1N/C(=C\c2ccccc2)N=C2C(=O)N(C)C(=O)N=C21`?
VACV Venus inh: 8.91µM*; Vaccinia mCherry: 7.94µM*

How did CN1CCCC(C(=O)Nc2cccc(Cl)c2)CC1 (stereo not drawn) do in these assays?
VACV Venus inh: 1.3%; Vaccinia mCherry: inactive

Results for Cc1ccccc1-n1c(SCC(=O)N/N=C/C=C/c2ccccc2[N+](=O)[O-])nc2ccccc2c1=O ?
MARV entry inh: 7.08µM*; LASV entry inh: inconclusive; VACV Venus inh: -16.0%; Vaccinia mCherry: -19.9%

How did O=C(N=Nc1c(O)[nH]c2ccccc12)c1cccc(S(=O)(=O)N2CCCCC2)c1 do in these assays?
MARV entry inh: 19.4%; LASV entry inh: 12.3%; VACV Venus inh: -5.5%; Vaccinia mCherry: inactive

Screening data (PubChem)
